Assay [1] can be described thus: NCI Yeast Anticancer Drug Screen. Data for the rad50 strain (AID 155).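 Also: 0% = growth of vehicle-only cultures of the same strain.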 The conditions noted are these: S. cerevisiae rad50 strain growth inhibition, stronger effect = higher value. The gist of the method:
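Relative growth inhibition (compound vs vehicle) was measured in yeast with a defined repair-gene alteration.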

The nature of assay [2]: NCI Yeast Anticancer Drug Screen. Data for the mec2-1 strain (AID 157). Conditions: S. cerevisiae mec2-1 strain, stronger effect = higher value. The gist of the method:
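Growth inhibition is read against vehicle-treated controls after compound exposure of the mec2-1 yeast strain, which is defective in DNA damage repair or cell cycle control.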

Assay [3] can be described thus: NCI Yeast Anticancer Drug Screen. Data for the sgs1 mgt1 strain (AID 161).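 Also: 0% = growth of cultures given vehicle only.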 The conditions noted are these: S. cerevisiae sgs1 mgt1 strain, stronger effect = higher value. The method in brief:
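This yeast growth screen uses a strain with defined DNA-repair lesions; compound-treated growth is compared with vehicle-treated growth.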

The nature of assay [4]: NCI Yeast Anticancer Drug Screen. Data for the cln2 rad14 strain (AID 165).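 Also: 0% = growth equal to vehicle treated cultures.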 Conditions: S. cerevisiae cln2 rad14 strain, stronger effect = higher value. The method in brief: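 Growth inhibition, relative to vehicle-treated controls, is the read-out. The test organism is a yeast strain with defined genetic alterations, cln2 rad14.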
Assay [5] in a line: NCI Yeast Anticancer Drug Screen. Data for the bub3 strain (AID 167). Conditions: S. cerevisiae bub3 mutant strain, stronger effect = higher value. The method in brief: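 Screening used yeast with an engineered genetic alteration affecting cell cycle control. Compound-exposed cultures were compared with vehicle cultures, and reduced growth was taken as inhibition.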
Assay [6] can be described thus: NCI Yeast Anticancer Drug Screen. Data for the mlh1 rad18 strain (AID 175). The conditions noted are these: S. cerevisiae mlh1 rad18 strain growth inhibition, stronger effect = higher value. The method in brief: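 Cells of a genetically altered yeast strain, deficient in DNA damage repair, were treated with compound. Their growth was then compared with that of vehicle-treated cultures to give inhibition.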

Where [7] appears, read: at 5.0 µM (retest, dose inferred, filed as 0.5).
The mark [8] stands for this setting: at 50.0 µM (retest, dose inferred, filed as 5.0).

Structures are written as SMILES. Compounds without any hit were thinned out: in the full panel of roughly 79,000, 15% have a hit. Values without a mark were called inactive. The source made the active and inactive calls. Rule as the data show it: active = growth inhibition above about 70%; inactive = the rest.

On to `CN(C)CC1CC/C(=C\c2ccc(Cl)c(Cl)c2)C1=O` (stereo not drawn), for which the growth inhibition in assay [1] (setting [7]) was 21%; in assay [1] (setting [8]) it was 98% (active); in assay [1] (at 50.0 µM), 93.1% (active); in assay [2] (setting [7]), 44%; in assay [2] (setting [8]), 99% (active); in assay [2] (at 50.0 µM) it was 93.6% (active). In addition, the growth inhibition in assay [3] (setting [7]) was 25%; in assay [3] (setting [8]) it was 98% (active); in assay [3] (at 50.0 µM), 92.4% (active); in assay [4] (setting [7]), 37%; in assay [4] (setting [8]) it was 99% (active); in assay [4] (at 50.0 µM) it was 91.3% (active). Also, the growth inhibition in assay [5] (setting [7]) was 74% (active); in assay [5] (setting [8]), 99% (active); in assay [5] (at 50.0 µM) it was 91.5% (active); in assay [6] (setting [7]) it was 84% (active); in assay [6] (setting [8]) it was 99% (active); in assay [6] (at 50.0 µM), 90.2% (active).
`Cc1ccc(C)c(S(=O)(=O)Nc2c([N+](=O)[O-])cc([N+](=O)[O-])c3ccccc23)c1`: the growth inhibition was 30% in assay [1] (setting [7]); 35% in assay [1] (setting [8]); 85.7% (active) in assay [1] (at 50.0 µM); 30% in assay [2] (setting [7]); 40% in assay [2] (setting [8]); 86.6% (active) in assay [2] (at 50.0 µM). For the same compound, the growth inhibition is 47% in assay [3] (setting [7]); 29% in assay [3] (setting [8]); 87.5% (active) in assay [3] (at 50.0 µM); 32% in assay [4] (setting [7]); 54% in assay [4] (setting [8]); 86% (active) in assay [4] (at 50.0 µM). Moreover, the growth inhibition was 20% in assay [5] (setting [7]); 30% in assay [5] (setting [8]); 79.8% (active) in assay [5] (at 50.0 µM); 34% in assay [6] (setting [7]); 59% in assay [6] (setting [8]); 83.6% (active) in assay [6] (at 50.0 µM).
With `C=CC(=O)Nc1ccccc1CC(c1c[nH]c2ccccc12)c1c[nH]c2ccccc12`, the growth inhibition in assay [1] (setting [7]) was 34%; in assay [1] (setting [8]), 34%; in assay [1] (at 50.0 µM), 85% (active); in assay [2] (setting [7]), 26%; in assay [2] (setting [8]) it was 26%; in assay [2] (at 50.0 µM) it was 73.7% (active). The growth inhibition is 34% in assay [3] (setting [7]); 34% in assay [3] (setting [8]); 81.5% (active) in assay [3] (at 50.0 µM); 12% in assay [4] (setting [7]); 12% in assay [4] (setting [8]); 84.3% (active) in assay [4] (at 50.0 µM). For the same compound, the growth inhibition was 21% in assay [5] (setting [7]); 21% in assay [5] (setting [8]); 74.5% (active) in assay [5] (at 50.0 µM); 27% in assay [6] (setting [7]); 27% in assay [6] (setting [8]); 76.9% (active) in assay [6] (at 50.0 µM).
In the case of `Cc1ccc(C(=O)OCCN2CCN(c3ccccc3)CC2)c([N+](=O)[O-])c1OCc1ccccc1`, the growth inhibition in assay [1] (setting [7]) was 30%; in assay [1] (setting [8]), 66%; in assay [1] (at 50.0 µM) it was 87% (active); in assay [2] (setting [7]), 36%; in assay [2] (setting [8]), 43%; in assay [2] (at 50.0 µM) it was 63.9%. The growth inhibition is 25% in assay [3] (setting [7]); 82% (active) in assay [3] (setting [8]); 89.3% (active) in assay [3] (at 50.0 µM); 24% in assay [4] (setting [7]); 64% in assay [4] (setting [8]); 74% (active) in assay [4] (at 50.0 µM). The growth inhibition is 28% in assay [5] (setting [7]); 70% (active) in assay [5] (setting [8]); 72.7% (active) in assay [5] (at 50.0 µM); 19% in assay [6] (setting [7]); 78% (active) in assay [6] (setting [8]); 90.6% (active) in assay [6] (at 50.0 µM).
`CC1=NN(c2ccccc2)C(=O)C1N=Nc1cc(Cl)cc(S(=O)(=O)O)c1O` (stereo not drawn): the growth inhibition in assay [1] (setting [7]) was 59%; in assay [1] (setting [8]) it was 99% (active); in assay [1] (at 50.0 µM), 66.3%; in assay [2] (setting [7]), 66%; in assay [2] (setting [8]), 99% (active); in assay [2] (at 50.0 µM), 21.6%. For the same compound, the growth inhibition in assay [3] (setting [7]) was 21%; in assay [3] (setting [8]), 52%; in assay [3] (at 50.0 µM), 55.7%; in assay [4] (setting [7]), 21%; in assay [4] (setting [8]), 30%; in assay [4] (at 50.0 µM) it was 29.7%. For the same compound, the growth inhibition in assay [5] (setting [7]) is 66%; in assay [5] (setting [8]) it was 30%; in assay [5] (at 50.0 µM) it was 26.3%; in assay [6] (setting [7]), 52%; in assay [6] (setting [8]), 99% (active); in assay [6] (at 50.0 µM) it was 42.5%.
As for `CC[N+](C)(CC)CCC[n+]1c(-c2ccccc2)c2cc(N)ccc2c2ccc(N)cc21`, the growth inhibition in assay [1] (setting [7]) is 60%; in assay [1] (setting [8]) it was 90% (active); in assay [1] (at 50.0 µM), 94.6% (active); in assay [2] (setting [7]) it was 1%; in assay [2] (setting [8]) it was 27%; in assay [2] (at 50.0 µM) it was 44.2%. Moreover, the growth inhibition is -2% in assay [3] (setting [7]); 33% in assay [3] (setting [8]); 68.9% in assay [3] (at 50.0 µM); -3% in assay [4] (setting [7]); 19% in assay [4] (setting [8]); 24.9% in assay [4] (at 50.0 µM). In addition, the growth inhibition in assay [5] (setting [7]) was -7%; in assay [5] (setting [8]) it was 9%; in assay [5] (at 50.0 µM) it was 18.9%; in assay [6] (setting [7]), 4%; in assay [6] (setting [8]), 49%; in assay [6] (at 50.0 µM), 82% (active).

The values are drawn from PubChem BioAssay (NCI).
